Screening data: PubChem BioAssay, National Center for Advancing Translational Sciences (NCATS)
NPC1 prom act = activators of NPC1 promoter; Huh7 NPC1 promoter luciferase reporter, 24 h; Potency, µM (highest dose often 9.22 µM), for inactives: at the top dose activation, hits mostly activators; actives 2.4% (n = 320,000); AID 485313; also: % of control where 0% means no effect; nearly all actives have a fitted effect of over 60% in size
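Huh7 reporter cells (NPC1 promoter driving luciferase) are dosed with compound for 24 h at 37 °C, 5% CO2; luciferase detection reagent is then added and luminescence measured after 10 min at ambient temperature.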
Rab9 prom act = activates the Rab9 promoter; Huh7 Rab9 promoter-luciferase reporter, luminescence, 24 h; Potency, µM (doses to about 9.22 µM), for the others: top-dose activation, negative = inhibition, hits mostly activators; actives 2.8% (n = 320,000); AID 485297; also: % of control where 0% means no effect; nearly all actives have a fitted effect of over 60% in size
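Luminescence from Amplite-detected luciferase (10 minutes, ambient) reports Rab9 promoter activation. Before that, stable Rab9-luciferase Huh7 cells (1500/well, reduced-serum OP-MEM I plus 10% FBS) were exposed to compound for 24 hours at 37C.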
SMN2 splice up = SMN2 splice variant enhancement; HEK293 SMN2-luciferase splicing reporter, luminescence, 30-36 h; AID 1458; actives 2.8% (n = 210,000); Potency, µM (highest dose often 46.1 µM), without a hit: top-dose activity change, positive = activation, actives largely listed as activators; also: % of control where 0% means no effect; nearly all actives have a fitted effect of over 55% in size
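HEK293 cells carry an SMN2 minigene-luciferase reporter in which exon 7 inclusion puts luciferase in frame. Cells were seeded at 2000 cells/well, attached for 10-12 hours, then exposed to compounds for 30-36 hours at 37C before ONE-Glo luminescence.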
p53 reactivation = re-activators of mutant p53; H1299 p53-A138V BP100-luciferase reporter, luminescence, 24 h; Potency, µM (top dose mostly 92.2 µM), without a hit: top-dose activity change, positive = activation, hits mostly activators; actives 0.063% (n = 320,000); also: % of control where 0% means no effect; nearly all actives have a fitted effect of over 45% in size
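p53-null H1299 cells stably carrying temperature-sensitive p53-A138V and a BP100-luciferase reporter were pinned with compounds (4-point, 1:5 series) and held 24 hrs at 37 deg C. Luminescence was read 10 min after detection reagent.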
ELG1 genotoxic = induces genotoxicity in HEK293T cells with luciferase-tagged ELG1; HEK293T ELG1-luciferase reporter, luminescence, 16 h; Potency, µM (top dose mostly 46 µM), without a hit: at the top dose activity change, positive = activation, usual class: activators; actives 1.3% (n = 330,000); AID 504466; also: % of control where 0% means no effect; nearly all actives have a fitted effect of over 60% in size
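Cells (2,000/well) expressing the ELG1-luciferase fusion are dosed by pin tool and kept 16 hr at 37 °C, 5% CO2. Signal comes from ONE-Glo luciferase reagent after 30 min at room temperature.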
FLuc counter = inhibits or activates purified firefly luciferase, miR-21 counter-screen | actives 6.9% (n = 360,000) | P08659 | purified FLuc, Km substrates, luminescence inhibition | Potency, µM (top dose mostly 57.5 µM), for inactives: at the highest dose activity change, negative = inhibition, usual class: inhibitors;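 also: plate controls were vehicle for no effect and reference inhibitor for full effect; nearly all actives have a fitted effect of over 55% in size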
Target sequence (P08659 whole entry, looked up): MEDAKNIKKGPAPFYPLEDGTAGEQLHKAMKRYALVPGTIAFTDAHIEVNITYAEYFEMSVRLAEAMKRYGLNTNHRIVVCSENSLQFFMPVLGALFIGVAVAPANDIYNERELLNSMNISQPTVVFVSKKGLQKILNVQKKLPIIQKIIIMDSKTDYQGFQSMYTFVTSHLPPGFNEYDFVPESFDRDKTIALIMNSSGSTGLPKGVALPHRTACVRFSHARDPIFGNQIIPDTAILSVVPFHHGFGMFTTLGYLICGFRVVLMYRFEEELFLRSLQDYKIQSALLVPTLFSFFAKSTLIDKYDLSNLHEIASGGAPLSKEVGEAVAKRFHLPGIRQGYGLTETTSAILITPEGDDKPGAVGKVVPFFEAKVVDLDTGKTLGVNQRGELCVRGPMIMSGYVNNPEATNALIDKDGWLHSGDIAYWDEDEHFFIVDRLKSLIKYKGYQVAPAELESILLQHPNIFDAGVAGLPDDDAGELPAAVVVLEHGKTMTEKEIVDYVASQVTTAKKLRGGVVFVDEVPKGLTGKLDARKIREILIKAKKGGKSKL
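Purified P. pyralis luciferase (10nM final) with 10uM D-luciferin and 10uM ATP (Km levels) in 50mM Tris acetate pH 7.5, 10mM Mg acetate, 0.01% Tween-20, 0.05% BSA; qHTS 6-point titration, ~60 µM downward; luminescence read.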
* marks the source's active call; other numbers are inactive results; ? = inconclusive; / = no result given; [ ] = dose if it differs, or a comment. An excerpt weighted towards active compounds, which were near 7.3% of everything screened. Calls follow the shape of the dose curve; as a rule, active = well fitted curve in the direction sought with a large enough effect; inconclusive = small, poorly fitted or top-dose-only effect, or another doubt; inactive = no such curve, though single readings can be large; an effect the other way counts as inactive or inconclusive. Potency is read from the fitted curve at half-maximal effect.

SMILES	NPC1 prom act	Rab9 prom act	SMN2 splice up	p53 reactivation	ELG1 genotoxic	FLuc counter
CCOCCCNC(=O)C(c1ccc(Cl)cc1)N(Cc1ccc2c(c1)OCO2)C(=O)c1ccc(NC(C)=O)cc1 (configuration not stated)	/	/	-5.5%	/	/	5.7%
O=C(NCCOc1ccccc1)c1ccccc1Cl	0.631µM*	0.447µM*	/	7.4%	4.61µM*	8.49µM*
Cc1nn(-c2ccccc2Cl)c(Cl)c1/C=N/Nc1nc2ccccc2s1	-19.7%	-31.0%	-90.4%	1.9%	22.5%	0.169µM*
CN(C)c1ccc(/C=C/c2nnnn2-c2ccccc2)cc1	2µM*	1.58µM*	15.8µM*	?	?	8.49µM*
c1ccc(C2=NNC(=NC3CC3)SC2)cc1	?	0.112µM*	2.51µM*	-5.9%	?	1.35µM*
Cc1nn(-c2ccccc2)c(Cl)c1/C=N/NC(=O)OC(C)(C)C	2.82µM*	2µM*	17.8µM*	?	8.6%	15.1µM*
CC1CC(C)CN(C(=O)Nc2ccc(Br)cc2)C1 (configuration not stated)	-0.6%	10.2%	10.7%	2.7%	0.3%	?
O=C(NNc1nc2cc3c(cc2s1)OCO3)c1cccc(F)c1	8.5%	3.2%	18.5%	?	-3.8%	16.9µM*
O=C(NCc1ccc(Cl)cc1)c1n[nH]c([N+](=O)[O-])c1Cl	12.9%	-10.5%	20.3%	-3.5%	?	21.3µM*
O=C(Nc1ccccc1N1CCOCC1)c1ccc2ccccc2n1	26.0%	27.8%	6.8%	29.0%	1.0%	7.57µM*
COc1ccccc1NC(=O)C1CCN(S(=O)(=O)c2cn(C)cn2)CC1	/	/	/	/	/	-5.8%
COc1ccc2c(c1)CC(C(=O)NCCCN1CCN(c3ccc(F)cc3)CC1)CO2 (configuration not stated)	/	/	/	/	/	-1.0%
COc1ccc2oc(C(=O)Nc3ccc(N4CCOCC4)cc3)c(C)c2c1	-0.5%	1.7%	/	-7.6%	-20.6%	6.75µM*
CC/C(=N\NC(=O)c1cc(C2CC2)[nH]n1)c1ccccc1	3.55µM*	?	/	?	?	13.5µM*
Cc1ccc(-n2c(C)csc2=N)cc1	3.16µM*	2µM*	11.2µM*	23.5%	5.17µM*	5.36µM*
CCCC(=O)Nc1nc(C(=O)OCC)cs1	9.3%	2.5%	-7.6%	4.4%	4.2%	-5.5%
Cc1cc(C)c(C#N)c(SCc2nc3ccccc3c(=O)[nH]2)n1	?	?	0.794µM*	15.2%	8.2µM*	2.39µM*
COC(=O)c1ccc2c(=O)n(CCc3ccc(S(N)(=O)=O)cc3)c(SCC(=O)C(C)(C)C)nc2c1	/	/	/	/	/	-3.2%
CCCN=Cc1sc2ccc(OCC)cc2c1O	?	3.16µM*	2.6%	17.0%	23.1µM*	12µM*
CCc1ccc(N2CC(C)Cn3c2nc2c3c(=O)n(CC(=O)O)c(=O)n2C)cc1 (configuration not stated)	/	/	4.3%	/	/	-8.6%
Cc1cccc(C)c1-n1c(C)cc(/C=N\Nc2ccc([N+](=O)[O-])cn2)c1C	0.3%	-0.7%	-24.0%	?	-0.9%	-10.0%
CCN(CC)N=Nc1[nH]nc2nc(C)cc(C)c12	22.2%	6.4%	10.8%	31.3%	6.8%	?
O=C1CC(c2cc(-c3ccccc3)no2)C1	?	2.82µM*	/	13.8%	?	?
COc1ccc(N(C)S(=O)(=O)c2cccc(C(=O)Nc3ccc4c(c3)OCCO4)c2)cc1	0.5%	-8.4%	9.3%	-4.0%	-12.6%	-9.0%
COc1ccc(N=Cc2c(O)c3ccccc3oc2=O)cc1	-0.1%	4.1%	8.9%	?	16.2%	0.757µM*
Cc1nn(CC(=O)NCCc2ccccc2Cl)c(=O)c2nn(-c3ccccc3)c(C)c12	/	/	/	/	/	3.6%
O/N=C(/c1ccccc1)c1cc2cc(Br)cc(Br)c2o1	-3.1%	4.6%	/	5.5%	5.2%	-2.6%
